U2OS ROS induce – inducers of reactive oxygen species in cancer cells; U2OS ROS induction, H2DCF-DA fluorescence; ROS induction (% of piperlongumine), % at 10 µM; hit rate 2% among 46,000; AID 624156; in the data active = ROS induction above about 79%, passing the limit was not always enough
Hits are given with their value; 0 = inactive. The entries come from a sample that favours hits as a whole.

SMILES	U2OS ROS induce
COc1cc(OC)c2c(=O)cc(-c3ccccc3)oc2c1	0
COC(=O)COc1cccc(NC(=O)c2ccccc2F)c1	0
NS(=O)(=O)c1ccc(NC(=O)CSc2nnc(-c3ccccc3Cl)n2-c2ccccc2)cc1	0
Cc1ccc(-c2cc(C(=O)NCc3ccccn3)no2)cc1	0
CC(Nc1nc(Nc2ccc(F)cc2)nc(SCC(=O)Nc2ccc(F)cc2)n1)c1ccccc1 (stereo not given)	0
CC1OC(OC(=O)C2=CC3CC(C)(C)CC34C(C)OC(=O)CC24)C(O)C(O)C1O (stereo not given)	0
COc1cc(OC)c(NC(=O)CSc2nc3ccc([N+](=O)[O-])cc3s2)cc1Cl	0
C[C@H](CO)N1C[C@H](C)[C@H](CN(C)Cc2ccc(C(F)(F)F)cc2)Oc2ccc(NC(=O)Nc3ccc(C(F)(F)F)cc3)cc2CC1=O	0
OCCCNc1ncnc2scc(-c3ccccc3)c12	0
CCC(Sc1nc2ccccc2o1)C(=O)Nc1cccc2ccccc12 (stereo not given)	0
C[C@@H]1CN([C@H](C)CO)C(=O)c2cc(NS(=O)(=O)c3cccs3)ccc2O[C@H]1CN(C)Cc1ccc(C(=O)O)cc1	0
C[C@H](CO)N1C[C@H](C)[C@H](CN(C)C(=O)Nc2ccccc2)Oc2ncc(-c3cc4ccccc4o3)cc2C1=O	153
Cc1ccc2c(c1)-c1c(ssc1=S)C(C)(C)N2C(=O)C(C)C	0
CNC[C@@H]1Oc2ccc(NS(=O)(=O)c3c(C)noc3C)cc2C(=O)N([C@H](C)CO)C[C@H]1C	0
Cc1ccc(-c2csc3ncnc(NCCC(=O)O)c23)cc1	0
CCOC(=O)c1ccc(-n2c(C)cc(C=C3C(=O)NC(=S)NC3=O)c2C)cc1	0
CSc1ncc(Cl)c(C(=O)Nc2nnc(SCc3ccc(F)cc3)s2)n1	0
CCc1nc2sc3c(NCCc4ccccc4)ncnc3c2c2c1CCCC2	0
C[C@H](CO)N1C[C@H](C)[C@H](CN(C)Cc2ccc(F)cc2)Oc2ncc(-c3cccc(C(F)(F)F)c3)cc2C1=O	77
CCC(=O)Nc1cc(C(=O)O)ccc1Sc1ccc(OC)cc1	0
Cc1ccc(/C=C/c2onc3c(=O)[nH]nc(C)c23)cc1	119
Cc1ccnc(N=Cc2c(C)[nH]n(-c3ccccc3)c2=O)c1	0
COc1ccc(-c2nnc(-c3ccc(S(=O)(=O)c4ccccc4)cc3)o2)cc1OC	126
C[C@@H]1CN([C@@H](C)CO)C(=O)c2cc(NC(=O)Nc3ccc4c(c3)OCO4)ccc2O[C@@H]1CN(C)C(=O)Nc1ccc(C(F)(F)F)cc1	227
Cc1ccccc1Cn1c(Cc2ccccc2)nc2ccccc21	0
SMILES	U2OS ROS induce
O=C(O)CCNc1ncnc2sc3c(c12)CCCC3	0
C[C@H](CO)N1C[C@H](C)[C@@H](CN(C)C(=O)Nc2ccc3c(c2)OCO3)Oc2ccc(NC(=O)Nc3ccc(F)cc3)cc2C1=O	0
NC(=O)CSc1nc2c(c(C(F)(F)F)n1)CCc1ccccc1-2	0
O=S(=O)(c1ccccc1)N(CCO)Cc1ccccc1	0
Cc1nc(SCC(=O)Nc2ccc(F)cc2)nc2c1CCCC2	0
CC(=O)c1cccc(NC(=O)CSc2nc(N3CCCCC3)nc(N3CCCCC3)n2)c1	0
C[C@@H]1CN([C@H](C)CO)C(=O)Cc2cc(NS(=O)(=O)c3ccc(Cl)cc3)ccc2O[C@H]1CN(C)Cc1ccccc1	0
CC(=O)Oc1ccc2occ(C(=O)CCN(C)C)c2c1	98
C[C@H](CO)N1C[C@H](C)[C@@H](CN(C)Cc2ccc3c(c2)OCO3)Oc2ccc(NC(=O)CCCCCC(=O)Nc3ccccc3N)cc2C1=O	0
O=C(O)c1cccc(Nc2nc(Nc3ccccc3)nc(N3CCCC3)n2)c1	150
Cc1ccc2nc(-c3ccc(NC(=O)CSc4nncn4C)cc3)sc2c1	0
COc1ccc(NC(=O)CSc2nc3c(cc2C#N)CCCCC3)cc1	0
O=C(Nc1ccc(S(=O)(=O)Nc2ncccn2)cc1)C1CCC1	0
COc1ccc(S(=O)(=O)N(C)CC(=O)Nc2cc(Cl)cc(Cl)c2)cc1	0
